# From PubChem BioAssay (NCI)
# The panel holds about 83,000 compounds, 20% with a hit somewhere; the sample as a whole holds those more often.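 Treatment: one concentration, 48 hours, 96-well format. Scoring: percent growth, with anything below 10 considered active.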 A number with no mark means an inactive call. Activity calls are given as the source filed them.
# Legend:
# Assay in all cases: NCI-60 one-dose screen, 48 h (100 = growth as untreated, 0 = no growth, -100 = all killed)
# Details in all cases: 10 µM unless noted
# HCT-15 colon = tested on: HCT-15 colon
# HT29 colon = tested on: HT29 colon
# SNB-75 CNS = tested on: SNB-75 CNS
# SNB-19 CNS = tested on: SNB-19 CNS
# U251 CNS = tested on: U251 CNS
# PC-3 prostate = tested on: PC-3 prostate
# SK-MEL-5 melanoma = tested on: SK-MEL-5 melanoma
# UACC-62 melanoma = tested on: UACC-62 melanoma
# LOX IMVI melanoma = tested on: LOX IMVI melanoma
# SK-MEL-28 melanoma = tested on: SK-MEL-28 melanoma
SMILES,growth (HCT-15 colon),growth (HT29 colon),growth (SNB-75 CNS),growth (SNB-19 CNS),growth (U251 CNS),growth (PC-3 prostate),growth (SK-MEL-5 melanoma),growth (UACC-62 melanoma),growth (LOX IMVI melanoma),growth (SK-MEL-28 melanoma)
COc1ccc2c(c1)c(-c1ccc(-c3cn(C)c4ccc(OC)cc34)[nH]1)cn2C,4.19% (active),48%,17.9%,27.2%,-62.9% (active),-11% (active),29.6%,5.29% (active),-17.8% (active),-20.1% (active)
CCOC(=O)N1CCN(S(=O)(=O)c2oc(-c3ccc(Cl)cc3)nc2C#N)CC1,-8.32% (active),79.3%,87.9%,98.3%,95.9%,93%,97.4%,98.8%,10.8%,
Nc1c(C(=O)Nc2cccc3ncccc23)sc2nc3c(cc12)C(=O)CCC3,52.9%,35.9%,43.7%,38%,57.5%,35.1%,30.3%,17.8%,55%,49%
COc1ccc(/C=C/C(=O)c2ccc(NC(=O)CSc3nnc(-c4cc(-c5ccccc5)nc5ccccc45)n3-c3ccccc3)cc2)cc1,92.5%,98.1%,100%,101%,102%,89.9%,97.5%,87.3%,96.5%,
CCOC(=O)C(=Cc1cccc(C#N)c1)C(=O)OCC,39%,20%,60.2%,85.1%,76.1%,62.8%,85.8%,53.4%,-44.1% (active),
C=CC(=O)N1CCN(c2ccc3cccc(NC(=O)c4cnc(C)cn4)c3n2)CC1,21.3%,51.3%,15.4%,62.4%,32.1%,43.5%,61.4%,26.9%,33.4%,
O=C(Cn1cc(CN2C(=O)c3ccccc3S2(=O)=O)nn1)Nc1cccc(Cl)c1,98.2%,109%,87.8%,115%,112%,104%,106%,97.4%,89.5%,105%
C=C1C(=O)O[C@H]2[C@H]1CC/C(COC(=O)/C=C\C(=O)NCc1ccc(Cn3c(=O)sn(-c4ccccc4)c3=O)cc1)=C\CC[C@@]1(C)O[C@@H]21,42.4%,50.8%,98%,107%,84.3%,83.5%,106%,85%,76%,
C=C1C(=O)O[C@H]2[C@H]1CC/C(COC(=O)NCc1ccc(Cn3c(=O)sn(-c4ccc(OC)cc4)c3=O)cc1)=C\CC[C@@]1(C)O[C@@H]21,4.27% (active),-15.5% (active),96%,94.8%,77.7%,70.3%,97.9%,60.7%,25%,
Cc1[nH]c(C(=O)Nc2ccc(C(N)=O)cc2NC(C)C)c(Cl)c1Cl,92.9%,106%,69%,103%,91.4%,77.4%,88.1%,91.4%,96.2%,105%
Cc1ncc(C(=O)Nc2ccc(CN3CCN(C)CC3)c(C(F)(F)F)c2)cc1C#Cc1cnc(N)c2cnccc12,6.59% (active),-43.1% (active),-90.6% (active),23.1%,-20.7% (active),41.7%,-20.8% (active),-65.2% (active),-90.1% (active),
Cc1cccc(NC(=O)CSc2nc3ccc([N+](=O)[O-])cc3[nH]2)c1,75.1%,90.4%,70%,80.3%,74.5%,75.1%,52%,42.6%,81.4%,80.7%
CS(=O)(=O)Cc1cnc(C2OCCO2)s1,109%,91.1%,91.2%,112%,96.5%,92.2%,97.8%,106%,100%,105%
